Test results published in PubChem BioAssay (Tox21).
Several values for one entry are separate records, joined by “and”; a condition that tells them apart may be missing. Equal entries are not always repeated. Records with an inconclusive call do not appear. Where a call stands in place of a potency, no number is given. Some compounds were tested as several samples or in several runs, with calls that do not always agree. Activity calls are given as the source filed them. Unless noted, calls follow the shape of the dose curve; as a rule, active = well fitted curve in the direction sought with a large enough effect in the repeat runs; inconclusive = weak or mixed curves; inactive = no such curve, though single readings can be large; an effect the other way counts as inactive or inconclusive.

Key:
[1] = qHTS assay for small molecule agonists of the p53 signaling pathway (AID 651631; calls by dose curve; also: nearly all actives have a fitted effect of over 15% in size; also: potency is read from the fitted curve at half-maximal effect)
Procedure, shortened: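 Beta-lactamase reporter activity under p53 response elements was quantified in HCT-116 cells by FRET fluorescence, following 16 h incubation with test compounds at 37 °C and 2 h substrate development at room temperature.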

[2] = qHTS assay for small molecule agonists of the p53 signaling pathway - cell viability (AID 651633; calls by dose curve; also: nearly all actives have a fitted effect of over 30% in size; also: potency is read from the fitted curve at half-maximal effect)
Procedure, shortened: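 Viability counter-read: CellTiter-Glo luminescence (30 min, room temperature) in the same p53RE-bla plates. These plates had been exposed to compounds for 16 h at 37 C.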

[3] = qHTS assay for small molecules that induce genotoxicity in human embryonic kidney cells expressing luciferase-tagged ATAD5 - cell viability (AID 651634; calls by dose curve; also: nearly all actives have a fitted effect of over 25% in size; also: potency is read from the fitted curve at half-maximal effect)
Procedure, shortened: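 Live-cell protease activity (CellTiter-Fluor, fluorescence) indicates viability. HEK293T cells with luciferase-tagged ATAD5; 15.5 hr compound treatment at 37C.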

[4] = qHTS assay for small molecule disruptors of the mitochondrial membrane potential - cell viability (AID 720634; calls by dose curve; also: nearly all actives have a fitted effect of over 20% in size; also: potency is read from the fitted curve at half-maximal effect)
Procedure, shortened: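 Human hepatoma HepG2 cells were treated for 1 hr with test chemicals, then given m-MPI dye and CellTiter-Glo. Cell viability reflects luminescence proportional to cellular ATP.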

[5] = qHTS assay for small molecule disruptors of the mitochondrial membrane potential (AID 720635); also: potency is read from the fitted curve at half-maximal effect
Procedure, shortened: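 Mitochondrial membrane potential tracked with Mito-MPS dye, red aggregates (ex 540/em 590 nm) against green monomers (ex 490/em 535 nm). Compound treatment 1 hr at 37C, dye 30 min in HepG2.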

[6] = qHTS assay to test for compound auto fluorescence at 590 nm (red) in HepG2 cells (AID 720674)
Procedure, shortened: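 We screened compounds on adherent HepG2 cells, incubating them for an hour at 37 C in 5% CO2 before reading emission at 590 nm under 540 nm excitation; values reflect equivalence to Rose Bengal sodium fluorescence.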

[7] = qHTS assay to test for compound auto fluorescence at 535 nm (green) in HepG2 cells (AID 720675)
[8] = qHTS assay to test for compound auto fluorescence at 460 nm (blue) in HEK293 cells (AID 720678)
Procedure, shortened: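 Blue read-out at excitation 405 nm and emission 460 nm follows overnight compound exposure of HEK293 cells at 37C in 5% CO2. Activity is given as auto fluorescence equivalency to triamterene.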

[9] = qHTS assay to test for compound auto fluorescence at 590 nm (red) in HEK293 cells (AID 720679)
Procedure, shortened: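 Red channel, Ex/Em 540/590nm; signal expressed as equivalency to Rose Bengal sodium. HEK293, 2,000 cells/well, 10% dialyzed FBS; 23 nL compound pinned after 4-5 hr attachment; overnight 37C/5% CO2 before reading.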

[10] = qHTS assay to test for compound auto fluorescence at 535 nm (green) in HEK293 cells (AID 720680)
[11] = qHTS assay to test for compound auto fluorescence at 460 nm (blue) in HEK293 cell free culture (AID 720681)
Procedure, shortened: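 Blue fluorescence (Ex 405/Em 460 nm, triamterene-equivalent) was read immediately after pin transfer of compound or DMSO into medium (DMEM, 10% FBS) without cells.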

[12] = qHTS assay to test for compound auto fluorescence at 535 nm (green) in HEK293 cell free culture (AID 720682)
Procedure, shortened: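 Each library compound, or DMSO control, is added by pintool to medium alone, comprising DMEM and 10% FBS. Emission at 535 nm following 485 nm excitation is quantified against fluorescein.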

[13] = qHTS assay to test for compound auto fluorescence at 590 nm (red) in HEK293 cell free culture (AID 720683)
Procedure, shortened: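 Red-channel autofluorescence of compounds in culture medium (DMEM, 10% FBS), no cells, measured at 540/590 nm. Rose Bengal sodium is the reference fluorophore for equivalence.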

[14] = qHTS assay to test for compound auto fluorescence at 590 nm (red) in HepG2 cell free culture (AID 720684)
Procedure, shortened: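 Steps: dispense MEM/10% FBS medium, no cells; pin compound or DMSO vehicle; read red channel, Ex/Em 540/590 nm. Output given as Rose Bengal sodium equivalents.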

[15] = qHTS assay to test for compound auto fluorescence at 460 nm (blue) in HepG2 cell free culture (AID 720685)
Procedure, shortened: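 Compound (23 nL) or DMSO pinned into cell-free MEM with 10% FBS; blue fluorescence read at 405/460 nm excitation/emission, expressed as auto-fluorescence equivalency to triamterene.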

[16] = qHTS assay to test for compound auto fluorescence at 535 nm (green) in HepG2 cell free culture (AID 720686)
[17] = qHTS assay to test for compound auto fluorescence at 460 nm (blue) in HepG2 cells (AID 720687)
Procedure, shortened: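 Blue-channel autofluorescence (Ex/Em 405/460 nm, triamterene-equivalent) was measured after 1 hr compound exposure at 37 C, 5% CO2. Cells were HepG2, plated overnight at 37 C in MEM plus 10% FBS.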

[18] = biological target: Glucocorticoid receptor (Homo sapiens) (UniProt P04150); assay: qHTS assay to identify small molecule antagonists of the glucocorticoid receptor (GR) signaling pathway (AID 720692; active = well fitted inhibition curve with a large enough effect in the signal ratio in the repeat runs, not every such curve was filed as active; the % refers to the signal ratio)
Procedure, shortened: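 Fluorescence from cleaved LiveBLAzer B/G FRET substrate reports GRE-driven beta-lactamase in HeLa cells; compounds are tested against 5 nM dexamethasone (final) over 18 h at 37 C, substrate incubation 2 h at room temperature.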

[19] = biological target: Glucocorticoid receptor (Homo sapiens) (UniProt P04150); assay: qHTS assay to identify small molecule agonists of the glucocorticoid receptor (GR) signaling pathway (AID 720691; active = well fitted activation curve with a large enough effect in the signal ratio in the repeat runs, not every such curve was filed as active; the % refers to the signal ratio)
Procedure, shortened: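 Beta-lactamase reporter activity, read as fluorescence intensity, was measured in GR-bla HeLa cells exposed to compounds for 18 h at 37 C and then loaded with LiveBLAzer B/G FRET substrate for 2 h at room temperature.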

[20] = qHTS assay for small molecules that induce genotoxicity in human embryonic kidney cells expressing luciferase-tagged ATAD5 (AID 651632); also: nearly all actives have a fitted effect of over 15% in size
Procedure, shortened: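 Genotoxicity read-out via ATAD5-luciferase: HEK293T cells, 16 hr compound incubation at 37C, Amplite detection.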

Glucocorticoid receptor (Homo sapiens), sequence (P04150 whole entry, looked up): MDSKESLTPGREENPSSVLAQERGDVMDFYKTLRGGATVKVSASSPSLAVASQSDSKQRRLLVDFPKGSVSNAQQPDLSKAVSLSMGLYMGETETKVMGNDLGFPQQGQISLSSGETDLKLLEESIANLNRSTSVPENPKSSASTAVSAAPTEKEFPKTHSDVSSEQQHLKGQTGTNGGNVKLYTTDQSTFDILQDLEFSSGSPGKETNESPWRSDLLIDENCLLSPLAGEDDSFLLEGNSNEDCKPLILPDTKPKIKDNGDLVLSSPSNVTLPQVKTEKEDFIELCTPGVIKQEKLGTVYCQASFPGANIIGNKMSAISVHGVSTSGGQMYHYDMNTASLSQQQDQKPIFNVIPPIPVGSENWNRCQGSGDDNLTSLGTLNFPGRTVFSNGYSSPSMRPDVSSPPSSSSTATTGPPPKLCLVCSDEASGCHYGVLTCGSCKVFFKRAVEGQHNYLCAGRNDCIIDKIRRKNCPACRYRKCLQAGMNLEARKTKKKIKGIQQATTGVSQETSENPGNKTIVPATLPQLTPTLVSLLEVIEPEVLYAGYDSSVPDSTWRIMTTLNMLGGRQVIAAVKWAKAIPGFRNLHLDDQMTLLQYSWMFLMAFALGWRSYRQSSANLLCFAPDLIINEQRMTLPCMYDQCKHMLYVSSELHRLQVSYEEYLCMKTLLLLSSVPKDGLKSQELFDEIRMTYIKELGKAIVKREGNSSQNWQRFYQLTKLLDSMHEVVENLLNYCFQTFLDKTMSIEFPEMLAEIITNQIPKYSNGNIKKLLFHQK

Row | SMILES | Potency [1] | Potency [2] | Potency [3] | Potency [4] | Potency [5] | outcome [6] | outcome [7] | Potency [8] | outcome [9] | outcome [10] | Potency [11] | outcome [12] | outcome [13] | outcome [14] | Potency [15] | outcome [16] | Potency [17] | Potency [18] | outcome [19] | Potency [20]
1 | N#CCCCCC#N | inactive | inactive | inactive | inactive | inactive | inactive | inactive | inactive | inactive | inactive | inactive | inactive | inactive | inactive | inactive | inactive | inactive | inactive | – | –
2 | S=c1[nH]c2ccccc2[nH]1 | inactive | inactive | inactive | inactive | inactive | inactive | inactive | inactive | inactive | – | inactive | inactive | inactive | inactive | inactive | inactive | inactive | inactive | inactive | –
3 | COP(=O)(NC(C)=O)SC (stereo not given) | inactive | inactive | inactive | inactive | – | inactive | inactive | inactive | inactive | – | inactive | inactive | inactive | inactive | inactive | – | inactive | inactive | inactive | –
4 | CS(=O)(=O)NC(=O)c1cc(Oc2ccc(C(F)(F)F)cc2Cl)ccc1[N+](=O)[O-] | inactive | inactive | inactive | – | – | inactive | inactive | inactive | inactive | inactive | inactive | inactive | inactive | inactive | inactive | inactive | inactive | – | – | –
5 | N#CC(c1ccccc1)c1ccccc1 | inactive | inactive | inactive | inactive | 7.69 µM (active) | inactive | inactive | inactive | inactive | inactive | inactive | inactive | inactive | inactive | inactive | – | inactive | inactive | – | –
6 | N#Cc1c(Cl)c(Cl)c(Cl)c(C#N)c1Cl | 21.3 µM (active) and 30.6 µM (active) | 6.73 µM (active) and 9.69 µM (active) | 30 µM (active) and 8.63 µM (active) | 19 µM (active) and 21.7 µM (active) | 3.37 µM (active) and 27.3 µM (active) | inactive | inactive | inactive | inactive | – | inactive | inactive | inactive | inactive | inactive | inactive | inactive | – | – | –
7 | O=C(O)CF | – | inactive | inactive | inactive | inactive | inactive | inactive | inactive | inactive | inactive | inactive | inactive | inactive | inactive | inactive | – | inactive | – | – | inactive
8 | CCCCC(C#N)(Cn1cncn1)c1ccc(Cl)cc1 (stereo not given) | inactive | inactive | inactive | inactive | – | inactive | – | inactive | inactive | inactive | inactive | inactive | inactive | inactive | inactive | inactive | inactive | inactive | inactive | –
9 | O=C1Nc2ccc(Cl)cc2C(c2ccccc2)=NC1O (stereo not given) | inactive | inactive | inactive | inactive | – | inactive | inactive | inactive | inactive | inactive | inactive | inactive | inactive | inactive | inactive | – | inactive | – | – | –
10 | CC1(C)Cc2cccc(O)c2O1 | – | inactive | inactive | inactive | inactive | inactive | inactive | inactive | inactive | inactive | inactive | inactive | inactive | inactive | inactive | – | inactive | – | – | inactive
11 | C=C(C)C#N | inactive | inactive | inactive | – | – | inactive | inactive | inactive | inactive | inactive | inactive | inactive | inactive | inactive | inactive | – | inactive | – | – | –
12 | Nc1ccc2ccccc2c1 | inactive | inactive | inactive | inactive | inactive | inactive | inactive | inactive | inactive | – | inactive | inactive | inactive | inactive | inactive | – | inactive | – | – | –
13 | ClC(Cl)=C(Cl)C(Cl)=C(Cl)Cl | – | inactive | inactive | inactive | inactive | inactive | inactive | inactive | inactive | – | inactive | inactive | inactive | inactive | inactive | – | inactive | inactive | inactive | inactive
14 | O=[N+]([O-])/N=C1\NCCN1Cc1ccc(Cl)nc1 | – | inactive | inactive | inactive | inactive | inactive | – | inactive | inactive | inactive | inactive | inactive | inactive | inactive | inactive | – | inactive | inactive | inactive | inactive
15 | C=CC(Cl)CCl (stereo not given) | – | inactive | inactive | – | – | inactive | – | inactive | inactive | – | inactive | inactive | inactive | inactive | inactive | inactive | inactive | inactive | – | inactive
16 | CCCCCCCCCc1ccc(O)cc1 | – | – | – | 17.4 µM (active) | 6.18 µM (active) | inactive | inactive | inactive | inactive | inactive | inactive | inactive | inactive | inactive | inactive | inactive | inactive | – | – | inactive
17 | [Cl-].[Cl-].[Cl-].[Fe+3] | – | – | inactive | – | – | inactive | inactive | inactive | inactive | inactive | inactive | inactive | inactive | inactive | inactive | inactive | inactive | – | – | –
18 | CSc1nc(NC(C)C)nc(NC(C)C)n1 | – | inactive | inactive | inactive | – | inactive | inactive | inactive | inactive | – | inactive | inactive | inactive | inactive | inactive | – | inactive | – | – | –
19 | COP(=S)(OC)Oc1ccc(Sc2ccc(OP(=S)(OC)OC)cc2)cc1 | – | inactive | inactive | 61.1 µM (active) | 24.8 µM (active) and 30.6 µM (active) | inactive | inactive | inactive | inactive | inactive | inactive | inactive | inactive | inactive | inactive | inactive | inactive | – | – | –
20 | CCOP(=O)(O)OCC (tested in a mixture with another compound) | – | inactive and 60.6 µM (active) | – | inactive and 60.6 µM (active) | 24.1 µM (active) | inactive | inactive | inactive | inactive | inactive | inactive | inactive | inactive | inactive | inactive | inactive | inactive | – | – | inactive
21 | COP(=S)(OC)SCn1nnc2ccccc2c1=O | – | inactive | inactive | – | – | inactive | inactive | inactive | inactive | inactive | inactive | inactive | inactive | inactive | inactive | inactive | inactive | – | – | inactive
22 | CC(C)(c1ccccc1)c1ccc(O)c(C(C)(C)c2ccccc2)c1 | – | 13.6 µM (active) and 30.6 µM (active) | 60.6 µM (active) | – | 1.52 µM (active) and 2.43 µM (active) | inactive | inactive | inactive | inactive | inactive | inactive | inactive | inactive | inactive | inactive | – | inactive | – | – | inactive
23 | CC(C)(O)C(=O)Nc1ccc([N+](=O)[O-])c(C(F)(F)F)c1 | – | inactive | inactive | – | 15.7 µM (active) and 17.8 µM (active) | inactive | – | inactive | inactive | inactive | inactive | inactive | inactive | inactive | inactive | inactive | inactive | – | – | inactive
24 | Cl | – | – | inactive | – | – | inactive | inactive | inactive | inactive | – | inactive | inactive | inactive | inactive | inactive | – | inactive | – | – | –
25 | Oc1ccc(Cl)cc1Cc1ccccc1 | – | 55.1 µM (active) | – | 13.3 µM (active) and 21.7 µM (active) and 15.4 µM (active) | 5.96 µM (active) and 2.43 µM (active) and 1.55 µM (active) | inactive | inactive | inactive | inactive | – | inactive | inactive | inactive | inactive | inactive | inactive | inactive | – | – | inactive
